From PubChem BioAssay come the findings set out here.

Assay [1] can be described thus: blockers of polyQ-driven CASP3 activation – cell-based (AID 1583). Particulars: polyglutamine-induced caspase-3 activation, cell assay; stronger effect = higher value;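 tested at 10 µM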.
Assay [2] in a line: yeast 75Q aggregation reduction – 75Q-TubU reporter (AID 1593). Particulars: Yeast 75Q polyglutamine aggregation reporter.
A short description of assay [3]: restoration of touch response, mutant HTT neurons – whole organism, C. elegans mechanosensory neurons, N-terminal huntingtin (AID 1599). Particulars: C. elegans polyQ-huntingtin mechanosensory neurons, stronger effect = higher value.
Assay [4] in a line: blockers of cytochrome c efflux from mitochondria – biochemical, purified mitochondria (AID 1603).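 Note: mouse liver mitochondria challenged with calcium chloride; signal normalized to the plate average as 100%.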 Particulars: stronger effect = lower value.
A short description of assay [5]: polyglutamine aggregate formation blockers (AID 1604). Particulars: polyglutamine-induced protein aggregation inhibition assay; stronger effect = higher value; tested at 2.5 µM.
The nature of assay [6]: glutamate transport activators, MN-1 cells, MN-1 cell line (AID 1612).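 Note: tested at 1 µM final; 0% = mean of DMSO vehicle wells on each plate; positive means more glutamate uptake than control and negative means less.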 Particulars: MN-1 motor neuron cells, stronger effect = higher value.
A short description of assay [7]: 75Q-TubH aggregate inhibition, S. cerevisiae, yeast (AID 1616). Particulars: S. cerevisiae 75Q-TubH polyglutamine aggregation suppression; stronger effect = higher value.
Assay [8] in a line: signal quenchers or enhancers, Cy5 substrate/SSB – biochemical, NIH Clinical Collection, E. coli SSB, artefact control for HCV NS3 helicase inhibitor project (AID 743268). Particulars: Cy5-oligo bound E. coli SSB, fluorescence interference.
For assay [9], the system named is Hepatitis C virus NS3 helicase. Briefly: blockers of NS3h binding to DNA – biochemical, fluorescence polarization, NIH Clinical Collection, primary screen (AID 743270). Particulars: NS3 helicase binding to Cy5-dT15 DNA, stronger effect = higher value, concentration not given here. (Fluorescence polarisation rises when a labelled molecule tumbles more slowly, as on binding a larger partner.)

The target in assay [10] is Single-stranded DNA-binding protein (Escherichia coli (strain K12)) (UniProt P0AGE0). Briefly: SSB-ssDNA binding inhibitors – biochemical, fluorescence polarization, NIH Clinical Collection, counter-screen for HCV NS3 helicase inhibitor project (AID 743271; in the data active = inhibition above about 28%). Particulars: E. coli SSB-DNA binding, stronger effect = higher value, concentration not given here.
The nature of assay [11]: compounds distorting NS3 helicase fluorescence signal – biochemical, NIH Clinical Collection, artefact control for HCV NS3 helicase inhibitor project (AID 743272).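 Note: HCV NS3 helicase with a Cy5 labelled single stranded DNA probe.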 Particulars: fluorescence interference counterscreen, HCV NS3 helicase assay; stronger effect = lower value. Background: The purpose of a counterscreen is to sort out artefacts and off-target activity.
Assay [12] can be described thus: modulation of C. elegans fzo-1 (AID 1259413).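 Note: fzo-1 mutant C. elegans worms in liquid wells.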 Particulars: C. elegans fzo-1 modulator screen, mean read-out; stronger effect = higher value.
The target in assay [13] is Mitogen-activated protein kinase 7 (Homo sapiens) (UniProt Q13164). The assay can be described thus: Gal4-ERK5 driven luciferase induction – cell-based, HTS, primary screen (AID 1508626;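 active = luciferase signal above three times the same-plate solvent-only control wells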;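 note: luciferase driven by Gal4-ERK5 fusion binding five Gal4 sites before minimal TATA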). Particulars: HeLa Gal4-ERK5 transactivation, 18 h, at 5 µM, stronger effect = higher value.
Mitogen-activated protein kinase 7 (Homo sapiens), sequence (Q13164 whole entry, looked up, the tested form may be a part): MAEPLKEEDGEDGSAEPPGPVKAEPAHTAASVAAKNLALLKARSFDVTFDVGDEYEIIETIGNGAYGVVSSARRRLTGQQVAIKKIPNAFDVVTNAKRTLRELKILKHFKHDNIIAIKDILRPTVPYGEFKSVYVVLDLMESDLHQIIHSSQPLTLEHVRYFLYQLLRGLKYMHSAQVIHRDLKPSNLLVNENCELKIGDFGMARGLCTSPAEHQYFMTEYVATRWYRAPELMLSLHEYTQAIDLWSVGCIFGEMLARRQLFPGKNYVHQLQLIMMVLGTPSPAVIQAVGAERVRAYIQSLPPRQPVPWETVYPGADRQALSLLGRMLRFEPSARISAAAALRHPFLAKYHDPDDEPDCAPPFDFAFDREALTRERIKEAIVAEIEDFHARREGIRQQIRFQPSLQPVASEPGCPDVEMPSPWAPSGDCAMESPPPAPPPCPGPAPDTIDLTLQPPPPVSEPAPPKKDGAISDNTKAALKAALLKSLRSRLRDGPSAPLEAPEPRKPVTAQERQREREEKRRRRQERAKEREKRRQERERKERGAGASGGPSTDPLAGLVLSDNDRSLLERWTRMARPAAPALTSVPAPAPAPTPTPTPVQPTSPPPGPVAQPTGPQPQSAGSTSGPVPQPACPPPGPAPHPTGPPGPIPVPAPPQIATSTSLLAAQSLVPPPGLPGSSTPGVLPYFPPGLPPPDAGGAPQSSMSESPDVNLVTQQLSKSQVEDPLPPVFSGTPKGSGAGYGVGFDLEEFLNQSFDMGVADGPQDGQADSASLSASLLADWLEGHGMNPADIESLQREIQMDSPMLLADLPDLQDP
The subject of assay [14] is R275C/beta1. The assay can be described thus: BK channel mutant inhibitors and activators – cell-based, U2OS BacMam, thallium flux, beta subunits, selectivity assay, profiling panel (AID 1259406;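 active = thallium flux through the channel raised or lowered by more than 3 SD from vehicle-only wells, actives on both sides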;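 note: initial slope of Thallos dye fluorescence rise after thallium is added; log ratio against the mean of 0.3% DMSO vehicle wells on the same plate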). Particulars: U2OS BacMam BK variants, at 30 µM.
The test system of assay [15] is R275C/beta2Delta. Described as above. Particulars: U2OS BacMam BK variants, at 30 µM.
Assay [16] concerns R275C/beta4. The assay is described as above. Particulars: U2OS BacMam BK variants, at 30 µM.
For assay [17], the system named is R275C/Slo1WT/beta2. The description is as above. Particulars: U2OS BacMam BK variants, at 30 µM.
Assay [18] can be described thus: galactose survival enhancers in mitochondrial complex I cybrids – cell-based, galactose medium, ATP luminescence, primary screen (AID 1645843;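 active = z-score of at least 1.8 in each of two replicates, scored against plate mean and spread of sample wells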;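 note: positive z means more ATP and so rescue of galactose-driven cybrid death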). Particulars: complex I mutant cybrid cells, 72 h, stronger effect = higher value.
Assay [19] is described as follows: growth inhibition, single agents and combos, ICB984, cell-based, cisplatin or BGB combos, synergistic combos for chromothripsis tumors (AID 1671451).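 Note: cells exposed for 96 hours before readout; 0% = vehicle DMSO and 100% = killing by high DMSO.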 Particulars: ICB984 medulloblastoma cells, drug combinations, stronger effect = higher value.
The nature of assay [20]: compounds altering viability of human ES cells (AID 493140).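 Note: cells exposed to compounds for four days before counting.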 Particulars: human embryonic stem cell survival screen; stronger effect = higher value.

Where “and” joins values, the source holds several entries; their conditions need not be identical. Equal values may be shown once. For part of these data: Results with a measured potency or affinity are listed apart. Calls of active or inactive are those of the source. Unless noted, the rule behind the calls is not given here.

By inhibition is commonly meant the relative decrease from the control value, in per cent. For `CN=C(NC#N)NCCSCc1nc[nH]c1C`, the inhibition was 15.1% in assay [1], -3.18% (inactive) in assay [9] and -2% (inactive) in [10]. The same molecule registered a score in assay [2] of 1.08. The molecule further registered a rescue above control in assay [3] of -9.17. Besides, the cytochrome c release ratio in assay [4] was 1.04. In addition, in assay [5], the inhibition of aggregation was 58.9%. Moreover, the glutamate uptake change in assay [6] is -5.55%. Also, the aggregation suppression score in assay [7] turned out to be 1.05. Further, the results for the fluorescence ratio in assay [8] and in assay [11] were 0.98 (inactive) and 0.94 (inactive), respectively. Also, in assay [12], the mean signal was 239 (inactive). Also, in assay [13], the luciferase signal is 44 AU (inactive). Besides, the log fold change Tl+ flux in assay [14] is -0.0361 (inactive); in assay [15], 0.00462 (inactive); in assay [16], 0.0223 (inactive); in assay [17] it was 0.0339 (inactive).

Consider `CC1Cc2ccccc2N1NC(=O)c1ccc(Cl)c(S(N)(=O)=O)c1` (stereo unspecified), for which the inhibition is 11.1% in assay [1], 0.45% (inactive) in assay [9] and 1.05% (inactive) in [10]. This molecule also had a score in assay [2] of 1.1. Moreover, in [3], the rescue above control is 19. The cytochrome c release ratio in [4] was 0.89. The inhibition of aggregation in assay [5] stood at 85.9%. In [6], the glutamate uptake change is -15%. Moreover, the aggregation suppression score in assay [7] is 1.3. Further, the fluorescence ratio is 0.31 (active) in assay [8] and 0.97 (inactive) in assay [11]. In addition, the mean signal in [12] is 231 (inactive). Also, the luciferase signal in assay [13] is 56 AU (inactive). Further, in assay [18], the z-score was 0.635 (inactive) and 0.155 (inactive). In addition, the log fold change Tl+ flux is 0.0126 (inactive) in assay [14], -0.00869 (inactive) in assay [15], 0.00861 (inactive) in assay [16] and -0.000687 (inactive) in [17].

As to `CC(=O)OCC(CCn1cnc2cnc(N)nc21)COC(C)=O`, the fluorescence ratio in [8] was 1.06 (inactive); in assay [11], 0.99 (inactive). Besides, the inhibition in [9] is -1.98% (inactive); in assay [10], -4.72% (inactive); in assay [19] (BGB IC20 combo, at 0.005 µM), 1.9%; in assay [19] (BGB IC40 combo, at 0.005 µM), -6.07%; in assay [19] (BGB IC40 combo, at 0.05 µM), -14.6%; in [19] (at 0.5 µM), -31.4% (inactive). In addition, the inhibition in [19] (cisplatin combo, at 0.05 µM) is -17.8%; in assay [19] (cisplatin combo, at 0.5 µM) it was -37.3%; in assay [19] (cisplatin combo, at 5 µM) it was -37.5%; in assay [19] (measured here: 5 uM single agent, at 5 µM), -40.1%. In assay [12], the mean signal is 292 (inactive). Further, the luciferase signal in assay [13] was 160 AU (inactive). In assay [18], the z-score was 0.72 (inactive) and 0.425 (inactive) and 0.32 (inactive). Further, the log fold change Tl+ flux in assay [14] is 0.0343 (inactive); in assay [15] it was -0.0321 (inactive); in assay [16] it was 0.0276 (inactive); in assay [17], 0.0386 (inactive).

On to `COc1ccccc1OCCNCC(O)COc1cccc2[nH]c3ccccc3c12` (stereo unspecified), for which the fluorescence ratio in assay [8] was 0.92 (inactive); in [11], 0.94 (inactive). The inhibition in [9] was 1.19% (inactive); in assay [10], 6.83% (inactive). Further, in assay [12], the mean signal is 201 (inactive). For the same molecule, the luciferase signal in assay [13] is 340 AU (inactive). Further, the log fold change Tl+ flux was 0.386 (active) in assay [14], 0.0657 (inactive) in assay [15], 0.216 (active) in assay [16] and 0.0443 (inactive) in [17].

Turning to `O=C(O)c1cccnc1`, the inhibition in assay [1] is 1.52%. This molecule yielded a score in [2] of 1.31. The molecule further returned a rescue above control in assay [3] of 2.74. Further, the cytochrome c release ratio in [4] is 0.86. In addition, in assay [5], the inhibition of aggregation is 67.8%. Also, in assay [6], the glutamate uptake change was -8.8%. For the same molecule, in assay [7], the aggregation suppression score came to 1.88. In addition, the survival in [20] is 4 (inactive). Moreover, the fluorescence ratio in assay [8] was 1.05 (inactive); in assay [11], 0.99 (inactive). Further, the mean signal in assay [12] was 255 (inactive). For the same molecule, the luciferase signal in assay [13] was 44 AU (inactive). The z-score in assay [18] is 0.63 (inactive). Further, the log fold change Tl+ flux in [14] was -0.00198 (inactive); in [15] it was 0.0288 (inactive); in assay [16] it was 0.0274 (inactive); in assay [17] it was -0.00368 (inactive).
